Data taken from article PMC11102866, “Nucleosome-bound NR5A2 structure reveals pioneer factor mechanism by DNA minor groove anchor competition”.
Residue numbers refer to the chain shown, from its start. Names and notes keep the numbering of the source.

B1: 28 (nucleosome)
DNA 1: ATCCTGGAGAATCCCGGTGCCGAGGCCGCTTCAAGGCCAGTAGACAGCTCTAGCACCGCTTAAACGCACGTACGCGCTGTCCCCCGCGTTTTAACCGCCAAGGGGATTACTCCCTAGTCTCCAGGCACGTGTCAGATATATACATCCTGTGAT
DNA 2: ATCACAGGATGTATATATCTGACACGTGCCTGGAGACTAGGGAGTAATCCCCTTGGCGGTTAAAACGCGGGGGACAGCGCGTACGTGCGTTTAAGCGGTGCTAGAGCTGTCTACTGGCCTTGAAGCGGCCTCGGCACCGGGATTCTCCAGGAT
modifications: reconstituted with mouse histones H2A, H2B, H3.3 and H4
B2: 33 (nucleosome)
DNA 1: B1 DNA 1 with T31C, C32A, A34T, G35T, G36T, C38A, T41G, A42C, G43C
DNA 2: B1 DNA 2 with C111G, T112G, A113C, G116T, C118A, C119A, T120A, G122T, A123G
modifications: reconstituted with mouse histones H2A, H2B, H3.3 and H4
B3: 31 (nucleosome)
DNA 1: B1 DNA 1 with T31C, C32A, A34T, G35C, G36A, C37A, C38G, A39G, G40C, T41C
DNA 2: B1 DNA 2 with A113G, C114G, T115C, G116C, G117T, C118T, C119G, T120A, G122T, A123G
modifications: reconstituted with mouse histones H2A, H2B, H3.3 and H4
B4: 25 (nucleosome)
DNA 1: ATCCTGGAGAATCCCGGTGCCGAGGCCTCAAGGCCAGTCGTAGACAGCTCTAGCACCGCTTAAACGCACGTACGCGCTGTCCCCCGCGTTTTAACCGCCAAGGGGATTACTCCCTAGTCTCCAGGCACGTGTCAGATATATACATCCTGTGAT
DNA 2: ATCACAGGATGTATATATCTGACACGTGCCTGGAGACTAGGGAGTAATCCCCTTGGCGGTTAAAACGCGGGGGACAGCGCGTACGTGCGTTTAAGCGGTGCTAGAGCTGTCTACGACTGGCCTTGAGGCCTCGGCACCGGGATTCTCCAGGAT
modifications: reconstituted with mouse histones H2A, H2B, H3.3 and H4
B5: 29 (nucleosome)
DNA 1: B1 DNA 1 with T31C, C32T, A33C, G35A, C37G, A39C, G40A
DNA 2: B1 DNA 2 with C114T, T115G, G117C, C119T, T121G, G122A, A123G
modifications: reconstituted with mouse histones H2A, H2B, H3.3 and H4
B6: 27 (nucleosome)
DNA 1: B1 DNA 1 with T31C, C32A, A34G, G36C, C38A, A39C
DNA 2: B1 DNA 2 with T115G, G116T, C118G, T120C, G122T, A123G
modifications: reconstituted with mouse histones H2A, H2B, H3.3 and H4
B7: 26 (nucleosome)
DNA 1: B4 DNA 1 with T28G, C29T, A30C, G32A, C34G, A36C, G37A
DNA 2: B4 DNA 2 with C117T, T118G, G120C, C122T, T124G, G125A, A126C
modifications: reconstituted with mouse histones H2A, H2B, H3.3 and H4
B8: 30 (nucleosome)
DNA 1: B4 DNA 1 with T28G, A30T, A31C, G32A, G33T, C35A, T38G, G40C, T41A
DNA 2: B4 DNA 2 with A113T, C114G, A116C, G119T, C121A, C122T, T123G, T124A, A126C
modifications: reconstituted with mouse histones H2A, H2B, H3.3 and H4
B9: 32 (nucleosome)
DNA 1: ATCCTGGAGAATCCCGGTGCCGAGGCCGCTCAATTCAAGGCCAACAGCTCTAGCACCGCTTAAACGCACGTACGCGCTGTCCCCCGCGTTTTAACCGCCAAGGGGATTACTCCCTAGTCTCCAGGCACGTGTCAGATATATACATCCTGTGAT
DNA 2: ATCACAGGATGTATATATCTGACACGTGCCTGGAGACTAGGGAGTAATCCCCTTGGCGGTTAAAACGCGGGGGACAGCGCGTACGTGCGTTTAAGCGGTGCTAGAGCTGTTGGCCTTGAATTGAGCGGCCTCGGCACCGGGATTCTCCAGGAT
modifications: reconstituted with mouse histones H2A, H2B, H3.3 and H4
B10: 34 (nucleosome)
DNA 1: B9 DNA 1 with C36G, A37T, A38C, G39A, G40A, C41G, C42G, A43C, A44C, C45A
DNA 2: B9 DNA 2 with G109T, T110G, T111G, G112C, G113C, C114T, C115T, T116G, T117A, G118C
modifications: reconstituted with mouse histones H2A, H2B, H3.3 and H4
B11: 38 (nucleosome)
DNA 1: B9 DNA 1 with C36G, A37G, A38T, G39C, C41T, C45G, A46G, G47C, T49A
DNA 2: B9 DNA 2 with A105T, C107G, T108C, G109C, G113A, C115G, T116A, T117C, G118C
modifications: reconstituted with mouse histones H2A, H2B, H3.3 and H4
B12: 36 (nucleosome)
DNA 1: ATCCTGGAGAATCCCGGTGCCGAGGCCGCTCAATTGGTTCAAGGCCACTCTAGCACCGCTTAAACGCACGTACGCGCTGTCCCCCGCGTTTTAACCGCCAAGGGGATTACTCCCTAGTCTCCAGGCACGTGTCAGATATATACATCCTGTGAT
DNA 2: ATCACAGGATGTATATATCTGACACGTGCCTGGAGACTAGGGAGTAATCCCCTTGGCGGTTAAAACGCGGGGGACAGCGCGTACGTGCGTTTAAGCGGTGCTAGAGTGGCCTTGAACCAATTGAGCGGCCTCGGCACCGGGATTCTCCAGGAT
modifications: reconstituted with mouse histones H2A, H2B, H3.3 and H4
B13: 37 (nucleosome)
DNA 1: B12 DNA 1 with T39C, C40T, A41C, G43A, C45G, A47C, C48A
DNA 2: B12 DNA 2 with G106T, T107G, G109C, C111T, T113G, G114A, A115G
modifications: reconstituted with mouse histones H2A, H2B, H3.3 and H4
B14: 4 (nucleosome)
DNA 1: ATCCTGTCAAGGCCAGGTGCCGAGGCCGCTCAATTGGTCGTAGACAGCTCTAGCACCGCTTAAACGCACGTACGCGCTGTCCCCCGCGTTTTAACCGCCAAGGGGATTACTCCCTAGTCTCCAGGCACGTGTCAGATATATACATCCTGTGAT
DNA 2: ATCACAGGATGTATATATCTGACACGTGCCTGGAGACTAGGGAGTAATCCCCTTGGCGGTTAAAACGCGGGGGACAGCGCGTACGTGCGTTTAAGCGGTGCTAGAGCTGTCTACGACCAATTGAGCGGCCTCGGCACCTGGCCTTGACAGGAT
modifications: reconstituted with mouse histones H2A, H2B, H3.3 and H4
B15: 35 (nucleosome)
DNA 1: B12 DNA 1 with T39C, C40A, A42G, G44C, C46A, A47G
DNA 2: B12 DNA 2 with T107C, G108T, C110G, T112C, G114T, A115G
modifications: reconstituted with mouse histones H2A, H2B, H3.3 and H4

Columns and labels:
[1] = biological target: NR5A2 wild type;histone octamer (Homo sapiens;, UniProt O00482;C0HKE1;Q6ZWY9;P84244;P62806 1-541;2-130;2-126;2-136;2-103, |); experiment: SeEN-seq (EMSA of nucleosome library followed by sequencing); 0.8 uM human NR5A2; 20 mM Tris-HCl pH 7.5, 120 mM NaCl, 1 mM MgCl2, 10 uM ZnCl2, 1 mM DTT, 100 ug/ml BSA, room temperature, 30 min; 0.1 uM nucleosome library; high values mean tight binding
[2] = biological target: mouse Nr5a2 wild type;histone octamer (Mus musculus;, UniProt P45448;C0HKE1;Q6ZWY9;P84244;P62806 1-560;2-130;2-126;2-136;2-103, |); experiment: SeEN-seq (EMSA of nucleosome library followed by sequencing); 1.2 uM mouse Nr5a2; 20 mM Tris-HCl pH 7.5, 120 mM NaCl, 1 mM MgCl2, 10 uM ZnCl2, 1 mM DTT, 100 ug/ml BSA, room temperature, 30 min; 0.1 uM nucleosome library; high values mean tight binding

Row | Binder | binding signal [1] | binding signal [2]
1 | B1 | 0.697 log2 enrichment (bound/unbound, relative to Widom 601) | 0.72 log2 enrichment (bound/unbound, relative to Widom 601)
2 | B2 | 2.48 log2 enrichment (bound/unbound, relative to Widom 601) | 2.25 log2 enrichment (bound/unbound, relative to Widom 601)
3 | B3 | 0.845 log2 enrichment (bound/unbound, relative to Widom 601) | 0.725 log2 enrichment (bound/unbound, relative to Widom 601)
4 | B4 | 0.708 log2 enrichment (bound/unbound, relative to Widom 601) | 0.587 log2 enrichment (bound/unbound, relative to Widom 601)
5 | B5 | 0.778 log2 enrichment (bound/unbound, relative to Widom 601) | 0.664 log2 enrichment (bound/unbound, relative to Widom 601)
6 | B6 | 0.842 log2 enrichment (bound/unbound, relative to Widom 601) | 0.575 log2 enrichment (bound/unbound, relative to Widom 601)
7 | B7 | 0.635 log2 enrichment (bound/unbound, relative to Widom 601) | 0.66 log2 enrichment (bound/unbound, relative to Widom 601)
8 | B8 | 0.787 log2 enrichment (bound/unbound, relative to Widom 601) | 0.718 log2 enrichment (bound/unbound, relative to Widom 601)
9 | B9 | 1.82 log2 enrichment (bound/unbound, relative to Widom 601) | 1.7 log2 enrichment (bound/unbound, relative to Widom 601)
10 | B10 | 1.32 log2 enrichment (bound/unbound, relative to Widom 601) | 1.03 log2 enrichment (bound/unbound, relative to Widom 601)
11 | B11 | 0.852 log2 enrichment (bound/unbound, relative to Widom 601) | 0.628 log2 enrichment (bound/unbound, relative to Widom 601)
12 | B12 | 0.81 log2 enrichment (bound/unbound, relative to Widom 601) | 0.77 log2 enrichment (bound/unbound, relative to Widom 601)
13 | B13 | 0.722 log2 enrichment (bound/unbound, relative to Widom 601) | 0.546 log2 enrichment (bound/unbound, relative to Widom 601)
14 | B14 | 4.82 log2 enrichment (bound/unbound, relative to Widom 601) | 3.77 log2 enrichment (bound/unbound, relative to Widom 601)
15 | B15 | 0.694 log2 enrichment (bound/unbound, relative to Widom 601) | 0.841 log2 enrichment (bound/unbound, relative to Widom 601)
